In PubChem BioAssay (Tox21):
Inconclusive results are not listed. Entries that show only a call come without a potency. Calls of active or inactive are those of the source. The call rests on the fitted dose curve; in most records, active means well fitted activation curve with a large enough effect in the repeat runs; inconclusive means weak or mixed curves; inactive means flat fitted curve, though single readings scatter.

Experiment: A CellTox Green Cytotoxicity Assay to monitor cytotoxicity in HepG2 cells - 40 hour (AID 1224879); further: nearly all actives have a fitted effect of over 40% in size
Details: CellTox Green fluorescence; series mostly up to 76.8 µM; cytotoxicity increase: at the top concentration
Text: National Center for Advancing Translational Sciences [NCATS]
NIH Chemical Genomics Center [NCGC]
U.S. Environmental Protection Agency [EPA]
National Institutes of Environmental Health Sciences [NIEHS]
National Toxicology Program [NTP]
Cell-based models are critical for drug discovery. Determining the natural cytotoxic effects resulting from test compounds is an essential research activity. A CellTox Green Cytotoxicity Assay to monitor cytotoxicity in real time of continues cell culture during 40 hours of the compound treatment was used to screen Tox21 10K library compounds in HepG2 cells. CellTox Green Cytotoxicity Assay is a nonlytic, homogeneous, biofluorescent method to measure cytotoxicity in cell culture after experimental manipulation. The assay system uses a proprietary asymmetric cyanine dye that is excluded from viable cells but preferentially stains the dead cell's DNA. […] Viable cells produce no appreciable increases in fluorescence. Therefore, the fluorescence signal produced by the binding interaction with dead cell DNA is proportional to cytotoxicity.
The mixture of HepG2 cell suspension and reagents were dispensed at 600cells/6 ul/well in 1536-well tissue culture treated black solid bottom plates using a Multidrop dispenser. After the assay plates were incubated at a 37 C/5% CO2 incubator for 5 hours, 23 nL of compounds dissolved in DMSO, positive and negative controls was transferred to the assay plate by a pintool work station. The plates were incubated at 37 C for 40 hours. The fluorescence intensity were measured at 0h, 8h, 16h, 24h, 32h and 40h time points using ViewLux plate reader during compound treatment.

Row | Compound | Potency | cytotoxicity increase
1 | OCc1ccccc1 | inactive | –
2 | CC1(C)OC[C@@H]2O[C@@]3(C(=O)O)OC(C)(C)O[C@H]3[C@@H]2O1 | inactive | –
3 | C=CCCCCCCCCC(=O)O | inactive | –
4 | C[C@]12CC[C@@H]3c4ccc(O)cc4CC[C@H]3[C@@H]1C[C@@H](O)[C@@H]2O | inactive | –
5 | NCCN1CCNCC1 | inactive | –
6 | COc1ccc(C)cc1N | inactive | –
7 | CC(CCO)CC(C)(C)C (stereo not given) | inactive | –
8 | C=CC[N+](C)(C)CC=C | – | 5.21% (inactive)
9 | N[C@H](Cc1c[nH]c2ccccc12)C(=O)O | inactive | –
10 | CC1(C)CC(N)CC(C)(CN)C1 (stereo not given) | – | 5.88% (inactive)
11 | CC(C)OP(=O)(CP(=O)(OC(C)C)OC(C)C)OC(C)C | inactive | –
12 | CC(=O)c1ccc(O)cc1 | inactive | –
13 | O=C(O)c1ccc(S(=O)(=O)N(Cl)Cl)cc1 | inactive | –
14 | CC(=O)OCc1ccccc1 | inactive | –
15 | CCCCCCCC=O | inactive | –
16 | CCOC(=O)c1ccc(N)cc1 | inactive | –
17 | CC(=O)OC1CC(C)OC(C)O1 (stereo not given) | inactive | –
18 | COc1ccccc1OCC(O)CO (stereo not given) | inactive | –
19 | CNC(=O)Oc1ccc2c(c1)[C@]1(C)CCN(C)[C@@H]1N2C | inactive | –
20 | CN1C(=O)CC[C@H]1c1cccnc1 | inactive | –

Row | Compound | Potency | cytotoxicity increase
21 | Brc1ccc(Br)c(Br)c1 | – | 1.58% (inactive)
22 | COc1cc(OC)c(C(=O)CCCN2CCCC2)c(OC)c1 | inactive | –
23 | NCCCCCCN | inactive | –
24 | Nc1ccc(Cl)c(N)c1 | inactive | –
25 | C[C@]12CCC(=O)C=C1CC[C@@H]1[C@@H]2[C@@H](O)C[C@@]2(C)[C@H]1CC[C@]2(O)C(=O)CO | inactive | –
26 | NCCNCCN | inactive | –
27 | COCCCN | inactive | –
28 | COc1ccc(CCC(C)=O)cc1 | inactive | –
29 | CCCCCCCCCCCC(=O)OC | inactive | –
30 | O=C1CCCC1 | inactive | –
31 | C=CCc1ccc(OC)c(OC)c1 | inactive | –
32 | O=[N+]([O-])c1ccc2nc[nH]c2c1 | inactive | –
33 | CC(C)(Oc1ccc(CCNC(=O)c2ccc(Cl)cc2)cc1)C(=O)O | inactive | –
34 | C=CC(C)CCCC(C)(C)O (stereo not given) | inactive | –
35 | CC(C)(C)c1cc(Cc2cc(C(C)(C)C)c(O)c(C(C)(C)C)c2)cc(C(C)(C)C)c1O | – | 0.147% (inactive)
36 | CC1(C)NC(=O)NC1=O | inactive | –
37 | C[Si]1(C)O[Si](C)(C)O[Si](C)(C)O[Si](C)(C)O1 | inactive | –
38 | CCCCOC(=O)c1ccc(N)cc1 | inactive | –
39 | CCCCCCCCCCCCCCCC(=O)OC(C)C | inactive | –
40 | CC(CCl)OP(=O)(OC(C)CCl)OC(C)CCl (stereo not given) | inactive | –
